# A selection: hits, their analogues and other compounds. The true share with any hit is near 3.6%.
# KKLEB cytotox = counter-screen for CF NF-kB inhibitors: cytotoxicity; KKLEB CF airway cells viability, ATPlite luminescence, overnight; stronger effect = lower value; cells stimulated with P. aeruginosa culture filtrate; activity change (cytotoxicity), % at 5 µM; 360,000 compounds, 0.36% hits;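 active = corrected activity change at or below -50% at 5 µM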
# Peg3 prom inh = inhibitors of Peg3 promoter; 360,000 compounds, 1.7% hits; inhibition, % at 20 µM; HeLa PEG-Prom luciferase reporter, luminescence, overnight;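 active = inhibition of at least 50% at 20 µM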
# LGR2 antag = blocks bursicon-induced cAMP signaling via Drosophila LGR2 | HEK293 LGR2, CRE-luciferase, bursicon-stimulated, 4 h | inhibition, % at 9.99 µM | 380,000 compounds, 0.35% hits | AID 720647;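 active = drop in luminescence signal, shown as inhibition above about 50% in the replicate tests, limit read from the data, passing the limit was not always enough; inconclusive = probably only some replicates passing the limit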;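 note: agonist challenge used bursicon conditioned medium at about half maximal strength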
# Mdm2 MdmX PPI = disrupts the human Mdm2-MdmX interaction; O15151+Q00987; 330,000 compounds, 3% hits; AID 485346; SaOS-2 split-luciferase Mdm2/MdmX complementation, luminescence; inhibition, % at 8 µM;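 active = inhibition of at least 50% at 8 µM in the primary screen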
# Target sequence (O15151 whole entry, looked up): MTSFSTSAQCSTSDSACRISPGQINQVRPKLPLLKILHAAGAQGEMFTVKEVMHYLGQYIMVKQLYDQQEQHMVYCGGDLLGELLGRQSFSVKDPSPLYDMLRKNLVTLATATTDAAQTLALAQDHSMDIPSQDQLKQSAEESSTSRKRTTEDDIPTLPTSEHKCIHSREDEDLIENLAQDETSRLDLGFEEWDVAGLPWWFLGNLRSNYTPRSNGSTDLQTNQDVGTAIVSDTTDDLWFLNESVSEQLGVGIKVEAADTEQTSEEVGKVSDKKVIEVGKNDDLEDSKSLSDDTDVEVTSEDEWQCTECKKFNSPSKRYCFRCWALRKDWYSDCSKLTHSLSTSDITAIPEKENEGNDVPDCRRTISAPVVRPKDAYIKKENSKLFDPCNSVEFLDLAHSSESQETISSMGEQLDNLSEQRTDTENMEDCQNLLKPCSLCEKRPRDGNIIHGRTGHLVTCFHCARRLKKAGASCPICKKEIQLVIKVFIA
# Target sequence (Q00987 whole entry, looked up): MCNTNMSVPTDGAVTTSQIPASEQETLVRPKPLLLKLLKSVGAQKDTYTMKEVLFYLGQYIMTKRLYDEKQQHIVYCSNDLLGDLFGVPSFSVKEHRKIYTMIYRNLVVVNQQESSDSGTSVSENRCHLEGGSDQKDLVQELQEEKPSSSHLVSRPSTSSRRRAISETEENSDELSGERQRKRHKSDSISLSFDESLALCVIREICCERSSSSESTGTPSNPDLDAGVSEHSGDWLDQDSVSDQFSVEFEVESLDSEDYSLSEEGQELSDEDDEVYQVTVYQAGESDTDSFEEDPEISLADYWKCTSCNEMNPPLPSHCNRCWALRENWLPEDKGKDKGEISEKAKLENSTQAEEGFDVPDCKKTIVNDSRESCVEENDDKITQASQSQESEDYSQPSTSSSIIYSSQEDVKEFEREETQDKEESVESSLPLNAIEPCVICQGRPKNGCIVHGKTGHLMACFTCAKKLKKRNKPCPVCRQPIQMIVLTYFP
# HSP90 inh = inhibitors of HSP90 luciferase refolding in rabbit reticulocyte lysate. inhibition, % at 5.6 µM. luciferase refolding luminescence, 3 h. AID 1789. 290,000 compounds, 0.91% hits;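 active = inhibition above the screen-wide mean plus 3 SD, computed separately per campaign, cut at about 16% in these data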;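 note: 0% = DMSO wells and 100% = 60 µM geldanamycin wells; inhibitors lower the luminescence because luciferase stays unfolded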
# CF NFkB inh = inhibitors of cystic fibrosis induced NF-kB; KKLEB NF-kB-GFP reporter, PAF-induced, GFP fluorescence overnight; inhibition, % at 5 µM; 360,000 compounds, 0.86% hits; AID 588850;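 active = at least 50% inhibition at 5 µM, scaled per plate between neutral and stimulator controls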;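 note: PAF is a Pseudomonas aeruginosa culture filtrate used as stimulus; plate controls were PAF-stimulated DMSO wells for no effect and unstimulated DMSO wells for full effect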
# Mdm2-MdmX conf = human Mdm2/MdmX binding inhibition, confirmed; shares compounds with Mdm2 MdmX PPI; luminescent assay; inhibition, % at 8 µM; 10,000 compounds, 55% hits; AID 489028; in the data active = inhibition above about 40%
# Full FLuc ctr = inhibits full-length luciferase, flagging false Mdm2/MdmX hits; shares compounds with Mdm2 MdmX PPI; SaOS-2 full-length luciferase counterscreen, luminescence; inhibition, % at 8 µM; 6,200 compounds, 77% hits;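 active = mean inhibition at 8 µM reaching about 37%, which flags the compound as non-specific, limit read from the data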;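 note: p53-null SaOS-2 cells with luciferase driven by a doxycycline-inducible promoter; compound on cells about two nights before reading with doxycycline added after day one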
# An asterisk follows results filed as active; u = inconclusive; x = no result given.
SMILES,KKLEB cytotox,Peg3 prom inh,LGR2 antag,Mdm2 MdmX PPI,HSP90 inh,CF NFkB inh,Mdm2-MdmX conf,Full FLuc ctr
Cc1ccc(S(=O)(=O)Nc2ccc3c(c2)CC(=O)N([C@@H](C)CO)C[C@@H](C)[C@H](CN(C)C(=O)Nc2ccc(F)cc2)O3)cc1,x,x,-8,x,x,x,x,x
CO[C@H](CN(C)Cc1nccs1)[C@H](C)CN([C@@H](C)CO)S(=O)(=O)c1ccc(C)cc1,x,x,11,x,x,x,x,x
O=C(COc1cccc(F)c1)Nc1nc(-c2ccccn2)cs1,-1,29,x,x,x,8,x,x
CC1(C)CC(=O)C(C2C3=C(CC(C)(C)CC3=O)Oc3ccccc32)C(=O)C1 (stereo unspecified),1,14,2,0,0,9,x,x
Cc1nn2c(N3CCOCC3)cc(C(C)(C)C)nc2c1-c1ccccc1,8,5,21,24,-3,0,x,x
CO[C@H]1CN(C)C(=O)c2cc(NC(=O)c3ccccc3F)ccc2OC[C@@H](C)N(C(=O)c2ccccc2F)C[C@@H]1C,x,x,6,x,x,x,x,x
CC(=O)N1c2ccc(C)cc2C(c2ccccc2)CC1C (stereo unspecified),-24,-1,-6,74*,-3,-62,35,71*
COC(=O)c1ccc(N2CCCCC2)c(NS(=O)(=O)c2ccc(C)cc2)c1,-6,24,1,65*,5,-4,57*,62*
Cc1ccc2nc(C)cc(N/N=C/c3ccccc3O)c2c1,1,-18,-30,-2,-4,8,x,x
Cc1cc(C)nc(N2C(=O)CC(C(=O)O)NC2=NCCc2c[nH]c3ccccc23)n1 (stereo unspecified),-4,9,x,3,-1,7,x,x
Cc1ccc2oc(-c3cccc(NC(=O)C4CCCO4)c3)nc2c1 (stereo unspecified),2,-293,x,-58,9,-12,x,x
O=[N+]([O-])c1cccc(-c2cc(-c3cc(Br)ccc3O)[nH]n2)c1,2,-73,12,93*,0,40,80*,59*
C[C@@H]1CN([C@H](C)CO)C(=O)c2cc(NS(=O)(=O)c3ccccc3)ccc2O[C@@H]1CN(C)C,x,x,8,x,x,x,x,x
CCc1ccc2nc(N(CCCN(C)C)C(=O)c3ccc(C(=O)c4ccccc4)cc3)sc2c1,-21,102*,14,74*,2,18,21,x
COc1ccc(/C=N/OCc2nc3c4c(ncn3n2)Oc2ccc3ccccc3c2C4c2ccccc2)cc1 (stereo unspecified),0,30,x,14,-1,15,x,x
CCN1CCN(Cc2ccc(NC(=O)c3ccc(C)c(NC(=O)c4nccnc4N)c3)cc2C(F)(F)F)CC1,-19,81*,39,97*,x,71*,64*,42*
COc1ccc(OC)c(Nc2nc(-c3cccc([N+](=O)[O-])c3)nc3ccccc23)c1,-34,31,x,60*,3,8,-5,x
CCNC(=O)C[C@@H]1CC[C@H]2[C@@H](COc3ccc(NC(=O)Nc4ccccc4C)cc3C(=O)N2C)O1,x,x,-18,x,x,x,x,x
CNC[C@H]1Oc2ccc(NS(=O)(=O)c3ccccc3)cc2C(=O)N([C@@H](C)CO)C[C@H]1C,x,x,13,x,x,x,x,x
ON=C1c2cc(OCCN3CCCCC3)ccc2-c2ccc(OCCN3CCCCC3)cc21,-3,111*,x,97*,9,-8,70*,91*
Cc1nn(C)c(C)c1NC(=O)CSc1nc(-c2ccccc2F)nc2c1cnn2-c1ccccc1,-4,7,8,x,x,-2,x,x
C=CCn1c(=O)c2ccccc2n2c(Sc3nnnn3-c3ccccc3)nnc12,-5,21,x,53*,2,9,24,x
O=C(Nc1ccc(F)cc1F)c1cccc(C(=O)Nc2ccc(F)cc2F)n1,-32,8,1,95*,0,36,87*,50*
C/C=C/c1ccc2c(c1)O[C@@H](CN(C)CC1CCOCC1)[C@H](C)CN([C@H](C)CO)S2(=O)=O,x,x,-24,x,x,x,x,x
C=CCn1c(C)c(/C=C/c2cc[n+](C)cc2)c2ccccc21,5,34,22,64*,4,-428,41*,69*
SMILES,KKLEB cytotox,Peg3 prom inh,LGR2 antag,Mdm2 MdmX PPI,HSP90 inh,CF NFkB inh,Mdm2-MdmX conf,Full FLuc ctr
C[C@@H](C(=O)Nc1ccc2c(c1)OCO2)n1c(=O)[nH]c2ccccc2c1=O,2,-24,19,-24,5,-6,x,x
COc1ccccc1-c1ccc2n(c1=O)C[C@@H]1[C@@H](CO)[C@H](C(=O)N(C)C)N(CC3CCOCC3)[C@H]21,x,x,-9,x,x,x,x,x
COc1cccc(C(C[N+](=O)[O-])c2c(C)[nH]n(-c3ccccc3)c2=O)c1 (stereo unspecified),5,20,11,65*,42*,-3,25,x
O=C(CN1C(=O)c2ccccc2S1(=O)=O)c1cccc(Br)c1,5,-26,38,23,1,4,x,x
COc1ccc(-c2cc(C(=O)N(C)Cc3nc4ccccc4c(=O)[nH]3)c3ccccc3n2)cc1OC,-6,48,20,52*,x,27,12,x
Cc1nc(Sc2ccccc2)c(C#N)c(C)c1[N+](=O)[O-],-14,3,-6,42,7,6,x,x
O=C(NCC[C@@H]1CC[C@@H](NC(=O)C2CC2)[C@H](CO)O1)Nc1ccc(Cl)cc1,x,x,-6,x,x,x,x,x
COc1cccc(C(=O)Nc2ccc3c(c2)OC[C@H](C)N(C(=O)C2CCCC2)C[C@@H](C)[C@H](OC)CN(C)C3=O)c1,x,x,-3,x,x,x,x,x
Cc1cc(Nc2nc3ccccc3nc2Cl)n(-c2ccc([N+](=O)[O-])cc2)n1,-19,53*,-10,96*,-1,41,49*,51*
Nc1ccc(C(=O)c2cccs2)cn1,-4,-16,-10,-12,-1,-10,x,x
Nc1c(C(=O)Nc2ccccc2)c2nc3ccccc3nc2n1CCCN1CCOCC1,-8,44,x,67*,0,-20,29,x
COc1ccc(OC)c(CCNC(=O)c2ccc3c(c2)N(Cc2ccccc2)CCS3)c1,1,22,13,29,6,-5,x,x
O=C(Cc1ccccc1)Nc1ncnc2c1C(c1ccccc1)c1c(ccc3ccccc13)O2 (stereo unspecified),-13,53*,0,90*,x,18,23,x
CCOC(=O)NC(=O)/C(C#N)=N\Nc1cccc(Cl)c1,-37,15,2,59*,-3,45,64*,58*
CC(C)NC(=O)N[C@@H]1CC[C@H](CCN)O[C@H]1CO,x,x,4,x,x,x,x,x
CCCCn1c(=N)n(CC(O)COc2ccccc2)c2ccccc21 (stereo unspecified),-5,32,x,49,1,3,x,x

# Source: PubChem BioAssay (several laboratories)
